# The campaign covered roughly 69,000 compounds. About 8,600 (12%) showed an effect of 50% or more. Shown is part of a subset that was picked to be rich in strong results.
# Test system: Plasmodium berghei
# Experiment: Screen against P. berghei liver stage (PbLuc), transformed with Luciferase, at 10uM
# Format: functional, HepG2
# Settings: tested at 10 uM
row,Structure (SMILES),INHIBITION
1,Cc1cncnc1C1CCN(C(=O)C2(C)CCCCN2C)CC1 (centres undefined),1.45%
2,COc1ncccc1NC(=O)N(Cc1ccccn1)C1CC1,-47.6%
3,Cc1cnc(C2CCCN(C(=O)c3c[nH]c(=O)[nH]c3=O)C2)s1 (centres undefined),38.2%
4,CC(NC(=O)NCCCn1cncn1)c1ccccc1F (centres undefined),11.9%
5,CCc1nc(C(=O)N2CCN(C)CC2)nn1-c1ccccc1Cl,34.7%
6,CC(=O)NC(C)C1=CCCN(Cc2ccc(C(=O)O)cc2)C1 (centres undefined),37.2%
7,N#Cc1ccc(Cl)cc1NCC1CCOC1 (centres undefined),-10.5%
8,COc1ccccc1CN1C[C@@H]2CN(C(C)=O)CCO[C@@H]2C1,0.453%
9,COCC(=O)N1CCCn2c(CN3CCOCC3)nnc2C1,-2.46%
10,CCOCCCNC(=O)CN(c1ccc(C)c(C)c1)S(C)(=O)=O,18.4%
11,COC(=O)c1ccc(CN(C(C)C)C(C)C)o1,42.1%
12,Cc1nn(C)c(N(C)C)c1CNC1CCOc2ccccc21 (centres undefined),-5.05%
13,c1ccc(-c2noc(CCNC3CCOC4(CCOCC4)C3)n2)nc1 (centres undefined),-37.8%
14,CN(C)C(=O)C1OC2(CCN(c3ncc(F)cn3)CC2)c2ccccc21 (centres undefined),49.3%
15,Cc1cccc(NC(=O)c2sc(C)nc2C)n1,-9.57%
16,CN(C)[C@H]1CN(C(=O)CCCc2ccc(F)cc2)C[C@@H]1C1CC1,28.4%
17,CN(C)CCN1CCN(C)c2nc(-c3ccccc3)ncc2C1=O,59%
18,C=C(C)CN1CCN(Cc2cnc(OC)nc2)CC1,25.6%
19,CCCC(O)CN1CCC(=O)N(CCOC)Cc2ccccc21 (centres undefined),6.34%
20,COc1ccccc1NC(=O)c1[nH]nc(C(C)C)c1Br,-101%
21,Cc1cccc(C(C(=O)NC(C)(C)CN2CCCC2)N(C)C)c1 (centres undefined),-13.2%
22,CN(C)CCNC(=O)c1cc2n(n1)CCN(C(=O)CC(C)(C)C)C2,-15.7%
23,Cc1cc(CNc2cccc(C(=O)N(C)c3ccccc3)c2)no1,45%
24,Cn1cc(C(=O)NCc2cn3c(n2)CN(Cc2ccccn2)CC3)cn1,53%
25,Cc1nn(C)c(C)c1S(=O)(=O)NCC1(C(N)=O)CCOCC1,74.5%
26,Cc1nc(CN(C)CC2CCCN2c2cccnn2)oc1C (centres undefined),-27.8%
27,Cc1ccc(NCc2cn3c(n2)CN(Cc2ccoc2)CC3)nn1,26.5%

row,Structure (SMILES),INHIBITION
1,Cc1nc(-c2ccoc2)n(CC(=O)N(C)CC(C)C)c1C,50%
2,COc1ccc(-c2cn(CCn3c(C)cc(C)nc3=O)nn2)cn1,51.4%
3,O=C([C@H]1COC[C@H]2CN(CC3CC3)C[C@H]21)N1CCOCC1,60%
4,N#Cc1cccc(CN2CC[C@@H]3[C@@H]2CC(=O)N3Cc2cccnc2)c1,22.7%
5,CCc1cc(C(F)(F)F)c2c(C3CCCN(C(=O)COC)C3)noc2n1 (centres undefined),-8.12%
6,Cc1cc(O)c(OCC(=O)Nc2nccs2)cn1,-18%
7,CCCn1nccc1NC(=O)CN1CCOC(Cn2cc(C)cn2)C1 (centres undefined),21.9%
8,CCCS(=O)(=O)N1C[C@@H]2C[C@H](C(=O)N(C)C)[C@H](C1)O2,49.7%
9,N#Cc1cccc(NC(=O)C2CCCN2c2nccs2)c1 (centres undefined),17.865%
10,CCc1nccn1C1CCCN(C(=O)c2cnc3onc(C)c3c2)C1 (centres undefined),66.4%
11,Cc1n[nH]c(C)c1NC(=O)CN1CCCC1c1noc(C2CC2)n1 (centres undefined),26.5%
12,O=C(COc1ccc2c(c1)OCC2O)NCc1ccco1 (centres undefined),10.6%
13,COCCN1C[C@H]2CC[C@@]3(N=C(C)N(CC4CC4)C3=O)[C@H]2C1,-26.5%
14,C[C@H]1CN(CC2CCOCC2)C[C@@]12CCN(Cc1cccnc1)C2=O,3.81%
15,Cn1cnnc1-c1ccnc(NCc2ccc3c(c2)OCCO3)c1,42.3%
16,CO[C@@H]1CCN(C(=O)c2ccccn2)[C@H]1Cc1ccccc1,-15.1%
17,O=C(NC1CCN(C(=O)C2CCCCC2)C1)c1ccncc1Cl (centres undefined),14.1%
18,CCc1cc(N2CCC(NC3CCOCC3)CC2)nc(N(C)C)n1,29.1%
19,CCc1cc(N2CCC(NC3CN4CCC3CC4)CC2)nc(N(C)C)n1 (centres undefined),62.4%
20,CCOCC(O)CN1CCN(C(=O)c2cc(Cl)ccc2F)CC1 (centres undefined),-18%
21,Cc1nc(N2CCN(C)CC2)ncc1C(=O)N1CCCCCC1,51.7%
22,O=C(c1ccoc1)N1CC[C@H]2[C@H]1CCN2CC1CC1,-6.05%
23,OC1CCCN(Cc2c(-c3ccco3)[nH]c3ncccc23)C1 (centres undefined),35.3%
24,CC1CCCN(C(=O)NCCCn2cncn2)C1 (centres undefined),9.45%
25,CN(CCC(C)(C)O)C(=O)C1CCC(=O)N(Cc2ccc(Cl)cc2)C1 (centres undefined),46.9%
26,NC(=O)CN1CCC(C(=O)NCCn2cc(Cl)cn2)CC1,61%
27,CN1C(=O)CC(C(=O)O)C12CCN(c1ccc3c(n1)CCCC3)CC2 (centres undefined),-11.7%
